Rows were chosen to be rich in hits. Some 0.92% of all compounds tested hit in one or more screens of this group.
Tb PYK inh: blocks Trypanosoma brucei pyruvate kinase; Q57TT1; TbPYK enzyme, Kinase-Glo Plus ATP luminescence, 45 min; Potency, µM (top dose mostly 76.8 µM), actives largely listed as inhibitors; 410,000 compounds, 0.12% hits; also: nearly all actives have a fitted effect of over 50% in size
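Screened from lowest to highest concentration, compounds were pinned into TbPYK/substrate mixtures, and ADP (130 uM final) was added. Plates sat at room temperature for 45 min prior to Kinase-Glo Plus detection by luminescence.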
NS1 function inh: blocks influenza NS1 protein function | Potency, µM (highest dose often 46.1 µM) | 270,000 compounds, 0.4% hits | AID 2326; calls by dose curve; also: actives are rising curves; nearly all actives have a fitted effect of over 50% in size
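Recovery from NS1-induced slow growth read by OD600 in budding yeast switched to galactose assay medium (pH 6.0, -URA) at 1:100 dilution. Compound 23 nl per well; the matching strain lacking NS1 serves as control.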
LmPK inh: blocks Leishmania mexicana pyruvate kinase activity | Q27686 | purified LmPK, Kinase-Glo ATP luminescence, 1 h | Potency, µM (highest dose often 57.5 µM), hits mostly inhibitors | 290,000 compounds, 0.37% hits | AID 1721
Target sequence (Q27686 whole entry, looked up): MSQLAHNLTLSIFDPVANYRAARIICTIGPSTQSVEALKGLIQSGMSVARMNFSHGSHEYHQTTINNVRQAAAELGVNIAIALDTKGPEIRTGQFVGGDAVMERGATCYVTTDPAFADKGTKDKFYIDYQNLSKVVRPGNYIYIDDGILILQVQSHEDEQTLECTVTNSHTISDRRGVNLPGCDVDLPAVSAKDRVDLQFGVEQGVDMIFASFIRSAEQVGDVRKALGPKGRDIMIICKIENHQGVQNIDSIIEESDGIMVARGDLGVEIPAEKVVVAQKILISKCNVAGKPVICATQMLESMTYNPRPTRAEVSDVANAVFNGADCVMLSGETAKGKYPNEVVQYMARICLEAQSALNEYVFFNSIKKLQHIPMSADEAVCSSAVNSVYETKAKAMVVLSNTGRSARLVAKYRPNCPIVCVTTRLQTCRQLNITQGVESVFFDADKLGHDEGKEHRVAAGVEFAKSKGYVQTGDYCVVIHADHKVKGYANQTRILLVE
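Screened at intermediate enzyme activity to detect both inhibitors and activators: LmPK at 0.1 nM, with a 0.5 nM enzyme column as activation reference. PEP 0.5 mM, ADP 0.1 mM; ATP detected by luminescence after 1 h.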
RE007 growth inh: less growth of the S. pombe RE007 Vpr strain; S. pombe RE007 Vpr strain, BacTiter-Glo ATP luminescence, 24 h; Potency, µM (highest dose often 92.2 µM), most hits filed as inhibitors; 360,000 compounds, 0.21% hits; active = well fitted falling curve with a large enough effect; inconclusive = small, poorly fitted or top-dose-only effect; inactive = no such curve, though single readings can be large or run the other way; also: nearly all actives have a fitted effect of over 50% in size
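Fission yeast RE007 carrying one integrated HIV-1 vpr copy, seeded at OD 0.01 in PMG+AL medium with 23 nL pinned compound. Grown 24 h at 30 degrees; viability read by BacTiter-Glo luminescence after 5 min.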
AMA1 RON2 block: inhibitors of Plasmodium falciparum AMA1-RON2 interaction | AlphaScreen AMA1-biotinylated RON2 peptide binding | Potency, µM (highest dose often 58.2 µM), hits mostly inhibitors | 360,000 compounds, 0.2% hits | AID 720542; also: nearly all actives have a fitted effect of over 45% in size
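AMA1 (3D7) with his tag at 25 nM final met compounds first, then biotinylated RON2 peptide at 25 nM; detection used donor plus acceptor beads, 10 µg/mL apiece, read by AlphaScreen after 30 min at room temperature.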
Each line names hits and unclear results; the compound was inactive in the other large screens. Unless noted, calls follow the shape of the dose curve; as a rule, active = well fitted curve in the direction sought with a large enough effect; inconclusive = small, poorly fitted or top-dose-only effect, or another doubt; inactive = no such curve, though single readings can be large; an effect the other way counts as inactive or inconclusive.

COc1ccc(CC(=O)Nc2ccc(-c3nc4ccccc4s3)cc2Cl)cc1	none (no result: NS1 function inh, LmPK inh, RE007 growth inh, AMA1 RON2 block)
COc1ccc(C(=O)OCC(=O)N2CCc3ccccc3C2)cc1OC	none (no result: NS1 function inh, LmPK inh)
Oc1ccc(/C=C/c2ccc3ccccc3n2)cc1	Tb PYK inh inconclusive, LmPK inh 7.1µM, RE007 growth inh inconclusive (no result: NS1 function inh)
O=C(Nc1cccc(C(F)(F)F)c1)c1ccc2nc(-c3ccco3)c(-c3ccco3)nc2c1	Tb PYK inh inconclusive, NS1 function inh 5.6µM, AMA1 RON2 block inconclusive
O=C(c1ccc2c3n(nc2c1)-c1ccc(Cl)cc1CO3)N1CCCCC1	LmPK inh 25µM
O=C(Nc1ccc(-c2cn3cccnc3n2)cc1)c1ccccc1F	none (no result: NS1 function inh, LmPK inh, RE007 growth inh, AMA1 RON2 block)
CCCCc1cc(=O)oc2cc(C)cc(OCC(=O)N3CCC(C(=O)O)(c4ccccc4)CC3)c12	none
CCc1ccc(NC(=O)CC2C(=O)Nc3c2c(=O)n(C)c(=O)n3C)cc1 (stereo unspecified)	none
Fc1ccccc1/C=C/c1ccc2ccccc2n1	Tb PYK inh inconclusive, LmPK inh 13µM, RE007 growth inh inconclusive
C(=C\c1ccc2ccccc2n1)/c1ccccc1	LmPK inh 13µM, RE007 growth inh inconclusive
CC(=O)Oc1ccc(OC(C)=O)c(SCCCCCCl)c1	LmPK inh 11µM (no result: NS1 function inh)
Cc1cc(C(=O)COc2cccnc2[N+](=O)[O-])c(C)n1-c1ccccc1	none
Cc1c2cnn(CC(=O)NC(C)C)c(=O)c2c(C)n1Cc1ccccc1Cl	none (no result: NS1 function inh, LmPK inh, RE007 growth inh, AMA1 RON2 block)
CCc1ccc2c(c1)C(c1ccncc1)=NNC(c1ccccc1)=N2	none
CC1CCCCN1C(=O)CSc1n[nH]c(-c2ccccc2Cl)n1 (stereo unspecified)	none (no result: NS1 function inh, LmPK inh, RE007 growth inh, AMA1 RON2 block)
Cc1ccc(SCc2c(C(=O)N/N=C/c3ccco3)nnn2-c2nonc2N)cc1	none (no result: NS1 function inh, LmPK inh)
COc1ccc(-c2nc3ccccc3s2)cc1	Tb PYK inh inconclusive, LmPK inh 13µM, RE007 growth inh inconclusive
O=C(c1ccc(-c2nc3ccccc3s2)s1)N1CCOCC1	Tb PYK inh inconclusive, LmPK inh 14µM, RE007 growth inh inconclusive (no result: NS1 function inh)
COC(=O)N[C@H](c1ccccc1)[C@@]1(C)C[C@@H]1[C@@H](C)C(=O)Nc1ccc2ccccc2c1	none (no result: NS1 function inh, LmPK inh)
COC(=O)CCCC1=CC2=CC(=O)C(C)(OC(=O)c3cccs3)C(=O)C2=CN1CCc1ccccn1 (stereo unspecified)	none
O=[N+]([O-])c1ccc(Sc2cccc[n+]2[O-])c2nonc12	Tb PYK inh 18µM, LmPK inh inconclusive, RE007 growth inh 10µM
c1ccc2[nH]c(-c3ccc4c(c3)OCO4)nc2c1	Tb PYK inh inconclusive, RE007 growth inh 40µM (no result: NS1 function inh, LmPK inh)
Cc1ccc(N2CCN(C(=O)C3CCN(c4ncnc5c4nc4n5CCCCC4)CC3)CC2)c(C)c1	none (no result: NS1 function inh, LmPK inh, RE007 growth inh, AMA1 RON2 block)
CC(C)C[C@H](NC(=O)c1nc[nH]c1C(=O)N[C@@H](CCCCNC(=O)OC(C)(C)C)C(=O)OC(C)(C)C)C(=O)OCc1ccccc1	NS1 function inh inconclusive
C/C(CCc1oc2c(Br)cc(Br)cc2c1-c1ccc(C)o1)=N\O	AMA1 RON2 block 3.8µM
Clc1ccc(-c2nc3ccccc3[nH]2)cn1	LmPK inh 25µM
O=C(CS)Nc1ccccc1	none (no result: NS1 function inh, LmPK inh, RE007 growth inh, AMA1 RON2 block)
CC(=O)Oc1cc(C(=O)OCC(=O)N2CCc3ccccc3C2)cc(OC(C)=O)c1OC(C)=O	AMA1 RON2 block 0.32µM (no result: NS1 function inh, LmPK inh)
CC(O)C1CCC2C3CCC4CC(O)CCC4(C)C3CCC12C (stereo unspecified)	none (no result: NS1 function inh, LmPK inh, RE007 growth inh, AMA1 RON2 block)
Cc1ccc(S(=O)(=O)NCC(=O)N(c2ccccc2)C(C(=O)NCc2ccccc2)c2ccco2)cc1 (stereo unspecified)	none
c1ccc2sc(-c3ccc4c(c3)OCO4)nc2c1	Tb PYK inh inconclusive, LmPK inh 10µM, RE007 growth inh inconclusive
O=C(CSc1nc2ccccc2c(=O)n1-c1ccccc1F)Nc1ccc2c(c1)CCC2	NS1 function inh inconclusive
O=C(N/N=C/c1cn(Cc2cccc(F)c2)c2ccccc12)c1cc(O)cc(O)c1	AMA1 RON2 block 25µM
CCc1ccccc1NC(=O)N(C)CCc1c(C)nn(C)c1C	none (no result: NS1 function inh, LmPK inh, RE007 growth inh, AMA1 RON2 block)
Oc1ccc(-c2nc3ccccc3s2)cc1	LmPK inh 16µM, RE007 growth inh inconclusive

Compound activity: PubChem BioAssay, National Center for Advancing Translational Sciences (NCATS)
